Rows were chosen to be rich in hits. Some 3% of all compounds tested hit in one or more screens of this group.
Vif inh: HIV Vif inhibition | AID 602346 | HEK293T cells, Vif self-association by quenched fluorescence, imaging, 24 h | inhibition, % at 7.49 µM | actives 0.35% (n = 340,000); in the data active = inhibition above about 50%, passing the limit was not always enough; inconclusive = no clear call, values can overlap the other calls; inactive = below about 31%
PfHsp90 yeast 2: reduces growth (ATP signal) of yeast expressing P. falciparum Hsp90; S. cerevisiae expressing PfHsp90, BacTiter-Glo ATP, 48 h; yeast lacking PDR1 and PDR3 efflux regulators; inhibition, % at 9.4 µM; actives 0.32% (n = 310,000); AID 504621;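 active = every replicate shows inhibition above about 80%, whatever the replicate mean, limit read from the data; inconclusive = mean inhibition reaches the set limit but some replicate falls short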;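 note: 0% = DMSO neutral controls and 100% = 20 µM radicicol positive controls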
N-glyco inh: blocks N-linked glycosylation in D54 reporter cells; D54 ERlucT glycosylation luciferase reporter, 24 h; percent of 100 nM tunicamycin response; reporter increase, % at 12.5 µM; actives 0.23% (n = 360,000);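 active = mean luciferase reporter signal, scaled so untreated is 0 and the glycosylation-blocking control 100, at or above a set limit in every replicate; inconclusive = mean reaches the limit but not every replicate does; inactive = mean below the limit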;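 note: luciferase carries N-glycosylation sites so blocking glycosylation raises the light; 0% = median of neutral control wells and 100% = median of 100 nM tunicamycin wells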
esBAF inh: inhibitors of esBAF chromatin remodeling in mouse ES cells; Bmi1-luciferase knock-in reporter, 24 h; 100% = twice the neutral-well signal; reporter increase, % at 12.5 µM; actives 2% (n = 350,000); in the data active = activation above about 40%; inconclusive = no clear call, values can overlap the other calls;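 note: 0% = median of the plate's neutral control wells and 100% = double that signal; a rise in the Bmi1 reporter signal indicates esBAF inhibition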
Wnt act: activators of Wnt/beta-catenin signaling. Wnt/beta-catenin reporter cell assay, activator, plate reader. actives 1.2% (n = 300,000). activation, % at 9.35 µM. AID 743398; in the data active = activation above about 30%, passing the limit was not always enough; inconclusive = no clear call, values can overlap the other calls;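 note: 0% = neutral control wells and 100% = positive control wells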
MITF act: activators of MITF-driven TRPM1 promoter activity in SK-MEL-5 cells; SK-MEL-5 TRPM1-promoter luciferase, 24 h; % of positive control, neutral wells = 0; activation, % at 12.5 µM; actives 0.75% (n = 300,000);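 active = mean activation of at least 80% with every replicate also reaching 80%; inconclusive = mean reaches 80% but some replicate falls short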;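 note: 0% = neutral control wells and 100% = parthenolide positive control wells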
* = called active by the depositor; i = inactive; ? = inconclusive; / = not tested or not shown.

SMILES	Vif inh	PfHsp90 yeast 2	N-glyco inh	esBAF inh	Wnt act	MITF act
Clc1ccc(CSc2nnc(-c3sccc3-n3cccc3)o2)cc1	-3.2	13.6	-2.0	5.6	-1.1	6.0
O=C(NCCc1cccs1)C1CC(c2c(Cl)cccc2Cl)=NO1 (stereo unspecified)	-3.0	-12.2	2.5	80.1*	6.3	16.1
COCCC1CCCCN1C(=O)c1ccc2nc(Cc3ccccc3F)oc2c1 (stereo unspecified)	/	5.7	-4.4	/	12.8	134.4*
Nc1ccc2nc(-c3ccccc3)cnc2c1	?	4.4	-3.2	/	71.7*	/
COc1cccc(CNC(=O)c2ccc(Cl)c(NC3=NC4CS(=O)(=O)CC4S3)c2)c1 (stereo unspecified)	-6.0	14.4	-0.9	0.2	-1.1	1.1
Cc1cccc(CN2CCN(CC(=O)NCCCN3CCCC3=O)C2=O)c1	7.8	-2.1	-0.5	-11.7	/	0.7
O=C1CCC(=O)N1CCc1c[nH]c2ccccc12	16.1	-10.5	1.4	-0.4	0.8	14.2
CC(C)(C)c1ccc(C(=O)Nc2ccc(Cl)cc2)cc1	2.3	-12.8	0.2	/	15.3	99.4*
CSc1sccc1/C=C(/C#N)C(=O)c1ccco1	151.4*	4.8	3.7	2.3	0.0	3.0
O=C(Nc1ccc2c(c1)CCC2)c1cccc(OC(F)F)c1	18.1	/	-7.0	?	64.9*	/
CC(=O)NC(c1ccc(C(C)C)cc1)c1ccc2cccnc2c1O (stereo unspecified)	0.2	107.9*	-9.9	-39.3	0.5	/
CCCn1c(CNc2ccc(Br)cc2)nc2ccccc21	/	-26.1	-4.6	48.2*	6.1	19.2
COc1ccc(C(=O)NCCc2nnc(SCC(=O)Nc3ccc(Br)cc3)n2C)cc1	0.7	-6.3	1.9	-1.1	/	26.1
Cn1c2ccccc2c(=O)c2cc(NCCCN3CCOCC3)ccc21	1.4	5.0	18.9	32.6	25.4	54.9
CCOC(=O)c1ccc(Cl)c(NC(=O)c2ccc(-c3ccccc3)cc2)c1	9.2	0.8	-0.1	38.1	1.9	23.8
N#C/C(=C\c1ccc(N2CCOCC2)o1)C(=O)NC1CCCCC1	i	-1.7	2.4	46.3	10.1	/
CCOc1ccc(/C=N/NC(=O)Cn2ccnc2C)cc1	-5.9	0.5	-0.5	-7.2	51.3*	/
Cc1ccc(CNC(=O)CCn2cc(-c3ccc(C)cc3)nc2-c2ccncc2)cc1	16.0	-4.7	1.0	-0.2	-1.2	4.5
CCC(C)n1c(-c2cccs2)nc2nc3ccccc3nc21 (stereo unspecified)	68.4*	-14.4	1.7	-9.9	/	-10.5
COCCCC1CCN(C(=O)c2cc(COc3cc(C)ccc3C)on2)CC1	-0.4	10.1	-1.0	104.3*	29.4	?
COc1ccc2c(c1)OC[C@H]1[C@H]2N2C(=O)c3cc(OC)c(OC)cc3NC(=O)[C@@]2(C)[C@H]1c1ccccc1	2.9	-26.8	47.3*	-0.3	-1.8	-26.5
COc1ccc(NC(=O)c2cc(-c3ccccc3Cl)on2)cc1	-11.5	-6.1	-1.3	63.0*	?	/
CC(=O)C1CCCN(C(=O)c2ccc3oc(CCc4ccccc4)nc3c2)C1 (stereo unspecified)	5.4	-16.6	-5.6	?	13.5	24.8
COc1cc(/C=C2\N=C(c3ccccc3)OC2=O)ccc1OC(C)=O	-0.1	4.5	1.0	13.2	1.4	0.1
CC1(C)CC(=O)c2sc(NC(=O)c3cccs3)nc2C1	/	13.0	/	/	/	8.8
SMILES	Vif inh	PfHsp90 yeast 2	N-glyco inh	esBAF inh	Wnt act	MITF act
O=C(Nc1cccc(-c2ccc(N3CCOCC3)nn2)c1)c1cccc(Cl)c1	0.0	/	-4.3	70.6*	34.6*	/
CC(=O)N1CCN(c2ccc(NC(=O)c3cccc(F)c3)cc2)CC1	0.6	/	3.0	53.7*	19.4	/
COc1ccc(NC(=O)N(C)C[C@H]2Oc3ccc(NS(=O)(=O)c4ccc(C)cc4)cc3C(=O)N([C@@H](C)CO)C[C@@H]2C)cc1	/	/	/	-1.9	/	/
CCC(C)n1ncn(-c2ccc(N3CCN(c4ccc(O)cc4)CC3)cc2)c1=O (stereo unspecified)	3.5	-8.0	-2.3	/	4.0	-16.2
CCOC(=O)C(Cc1c[nH]c2ccccc12)NC(=O)c1ccccc1Br (stereo unspecified)	-1.3	-16.4	0.1	73.8*	12.8	/
Cc1ccc2cc3cc(C(=O)NC4CCCCC4)oc3nc2c1	-4.1	22.1	4.5	46.6*	13.4	43.8
Cc1c(/C=N/Nc2ccc(C(=O)O)cc2)c2ccccc2n1C	-1.8	-10.4	-0.2	66.7*	1.8	90.3*
CCc1ccc(NC(=O)Nc2cccc(OC)c2)cc1	7.0	-17.1	-1.5	62.1*	-3.5	50.6

Screens: PubChem BioAssay, Broad Institute
